Measurements: publication PMC4336329 (PLoS ONE, 2015)
The whole screen tested about 310,000 compounds, of which about 14,000 (4.5%) showed an effect of 50% or more. The effect is printed as a negative number. For the sample, strong results were picked, then their nearest neighbours and some compounds at random.

What follows are compounds tested against human ether-à-go-go-related gene (hERG) potassium channel (human, UniProt Q12809) (assay: primary screen, population patch clamp on CHO cells stably expressing hERG; higher = less effect of the substance).
human ether-à-go-go-related gene (hERG) potassium channel, sequence (Q12809 whole entry, looked up): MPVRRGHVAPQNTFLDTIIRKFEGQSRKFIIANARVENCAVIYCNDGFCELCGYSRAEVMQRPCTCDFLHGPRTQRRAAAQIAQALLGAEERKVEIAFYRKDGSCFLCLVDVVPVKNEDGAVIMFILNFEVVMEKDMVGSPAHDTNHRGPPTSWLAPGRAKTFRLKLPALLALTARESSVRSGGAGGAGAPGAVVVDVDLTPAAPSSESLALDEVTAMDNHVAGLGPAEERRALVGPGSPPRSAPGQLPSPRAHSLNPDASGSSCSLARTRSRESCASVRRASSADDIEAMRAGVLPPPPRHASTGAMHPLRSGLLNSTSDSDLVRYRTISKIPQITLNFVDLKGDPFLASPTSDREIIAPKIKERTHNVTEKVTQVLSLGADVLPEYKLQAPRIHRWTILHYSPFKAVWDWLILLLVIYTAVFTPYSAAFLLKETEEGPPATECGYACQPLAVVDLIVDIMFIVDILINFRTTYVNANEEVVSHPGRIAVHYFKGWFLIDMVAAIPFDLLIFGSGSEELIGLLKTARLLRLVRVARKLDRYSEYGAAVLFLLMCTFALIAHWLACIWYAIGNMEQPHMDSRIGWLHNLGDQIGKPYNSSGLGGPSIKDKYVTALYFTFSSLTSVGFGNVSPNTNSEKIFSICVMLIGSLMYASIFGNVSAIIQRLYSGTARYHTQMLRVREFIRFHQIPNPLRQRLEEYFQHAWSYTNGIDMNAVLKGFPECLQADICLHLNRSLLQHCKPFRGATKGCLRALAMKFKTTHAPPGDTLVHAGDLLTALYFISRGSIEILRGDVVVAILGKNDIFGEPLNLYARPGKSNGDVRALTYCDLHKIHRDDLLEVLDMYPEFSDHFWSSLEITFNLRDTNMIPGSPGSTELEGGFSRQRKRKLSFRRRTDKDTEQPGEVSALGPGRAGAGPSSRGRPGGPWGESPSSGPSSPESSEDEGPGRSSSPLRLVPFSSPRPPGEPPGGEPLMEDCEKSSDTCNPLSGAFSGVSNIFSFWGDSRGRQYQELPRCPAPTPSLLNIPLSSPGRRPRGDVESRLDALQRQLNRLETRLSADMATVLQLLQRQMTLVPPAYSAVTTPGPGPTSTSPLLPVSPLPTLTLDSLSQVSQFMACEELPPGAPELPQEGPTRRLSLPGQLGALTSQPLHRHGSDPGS
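Note: peak tail current of the secondary pulse compared with the same well before compound.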

Compound	hERG current change (%, negative = inhibition) at 10uM [%]
CS(=O)(=O)Nc1cccc(C2=NN(S(C)(=O)=O)C(c3ccc4c(c3)OCO4)C2)c1 (centres unmarked)	-62.3
CCn1ncc(Br)c1C(=O)Nc1sc2c(c1C(=O)OC)CCC2	-40.8
CC1CCCN(CC(=O)N2c3ccccc3Sc3ccccc32)C1 (centres unmarked)	1.98
C(=N\N1CCN(c2ccccn2)CC1)/c1ccccn1	13.5
CCOC(=O)c1ccc(-n2ccnc2)c(NC(=O)c2ccc(C(C)(C)C)cc2)c1	-41
CC(=O)OC(C(=O)Nc1nccs1)c1ccccc1 (centres unmarked)	2.26
Cc1cc(C)c2c(N)c(C(=O)NC3CC3)sc2n1	8.51
COC(=O)Cc1cc(=O)oc2cc(O)ccc12	5.29
CC(=O)N1N=C(c2ccc(C)cc2)OC1c1cccnc1 (centres unmarked)	8.57
CCc1nnc(NC(=O)CSc2ccc(-c3nc4ccc(C)cc4[nH]3)cn2)s1	6.54
Cc1ccc(S(=O)(=O)N2CCN(Cc3nc4ccccc4n3C)CC2)cc1	-53.5
CC1(C)CN(c2cccc(Br)c2)C1=O	7.96
CCOC(=O)N1CCN(Cc2nc3cc(NC(=O)c4ccco4)ccc3n2C)CC1	-26.5
Nc1c(-c2ccccc2)cnn1-c1ccccc1	12
CCC(=O)c1ccc(OCC(=O)OCC(=O)N2CCc3ccccc3C2)cc1	-24.8
COc1cc(C(c2c(C)n(C)n(-c3ccccc3)c2=O)c2c(C)n(C)n(-c3ccccc3)c2=O)cc(Br)c1O	13.7
CCn1cc(C(=O)NCC2CCCO2)c2cc(OC)c(OC)cc2c1=O (centres unmarked)	19.4
O=C(CN1CCN(S(=O)(=O)c2ccc(Cl)cc2)CC1)NC(=O)NC1CCCCC1	-27.7
COc1ccc(F)c(CN2CCC(CO)(Cc3cccc(C(F)(F)F)c3)CC2)c1	-58.4
CC1CCN(CCC(=O)N2CCCc3c2c(=O)oc2ccc(O)cc32)CC1	-14
CCN1CCN(Cc2ccc(NC(=O)c3ccc(C)c(NC(=O)c4csc(-c5ccncc5)n4)c3)cc2C(F)(F)F)CC1	7.22
Cc1ccc(S(=O)(=O)N2CCN(CCNC(=O)C(=O)NCc3ccccc3)CC2)cc1	5.65

Compound	hERG current change (%, negative = inhibition) at 10uM [%]
CC(C(=O)Nc1ncn[nH]1)N1C(=O)c2ccccc2C1=O (centres unmarked)	17.4
CCOc1cc(CN2CCC(CO)(Cc3cccc(C(F)(F)F)c3)CC2)ccc1OC	-76.6
CCC(c1nnnn1CS(=O)(=O)c1ccc(C)cc1)N1CCN(c2nc3ccccc3s2)CC1 (centres unmarked)	-4.38
CN1CCN(C(=O)CN(Cc2ccccc2)S(C)(=O)=O)CC1	25.7
CCS(=O)(=O)N1CCN(c2cnn(-c3ccccc3)c(=O)c2Cl)CC1	-29
COc1ccc(-c2nn(-c3ccccc3F)cc2CNCCn2nc(C)cc2C)cc1	-50.2
CN(C)c1nc(OCC(=O)NC(C)(C)C)nc(N(C)C)n1	8.21
Cn1c(=O)c(=O)n(C)c2cc(N3CCCCC3)c(NS(=O)(=O)c3ccc(Br)cc3)cc21	-65.1
COc1ccc(CCC(=O)NNC(=O)Nc2ccccc2Cl)cc1	4.25
CCSc1ccc2c(c1)N(CCCN1CCN(C)CC1)c1ccccc1S2.O=C(O)CC(O)C(=O)O	-54.2
Cc1csc(SCC(=O)Nc2nnc(C)s2)n1	15
CCc1ccc(CN(C)C(C)C(=O)NCc2ccccc2)cc1 (centres unmarked)	-23.5
CCc1ccc(OCC(=O)N(C)C)c(Br)c1	-7.33
O=C(CSc1ncn[nH]1)NC12CC3CC(CC(C3)C1)C2	-5.91
O=C(COc1ccc([N+](=O)[O-])cc1)Nc1ccc(S(=O)(=O)N2CCOCC2)cc1	-53.8
O=C(NCCN1CCOCC1)c1cccc(S(=O)(=O)Nc2ccc(Br)cc2)c1	-20.4
C#CCOCCOCCOCCNc1nc(N2CCN(C(=O)[C@H](CCCCN)n3cc(C(N)[C@H](C)CC)nn3)CC2)nc(N2CCN(C(=O)[C@H](CCC(=O)O)n3cc(C(N)[C@H](C)CC)nn3)CC2)n1.Cl (some centres unmarked)	13.5
COc1cc(Cl)c(C)cc1NC(=O)c1cc(S(=O)(=O)N(C)C)ccc1N1CCCC1	-51.8
CCN(CC)CCNC(=O)c1ccc(Sc2ccc(C)cc2)c(NC(C)=O)c1	-58.2
O=C(CCc1nnc2n(Cc3ccc(Cl)cc3)c(=O)c3ccccc3n12)NCCCN1CCOCC1	-59.9
COc1ccc(/C=C(\NC(=O)c2ccc(Cl)cc2)C(=O)NCCCn2ccnc2)cc1OC	13.9
CC(=O)c1cccc(NC(=O)c2cc(C)nn2-c2ccccc2)c1	-21
